BJeLR viability: kills HRASV12-expressing BJeLR cells; 300,000 compounds, 0.17% hits; inhibition, % (no concentration beside the values); AID 1554; BJeLR (HRASV12) viability, CellTiter-Glo ATP luminescence, 48 h; in the data active = inhibition above about 50%
Mtb FBA inh: Mtb fructose-bisphosphate aldolase inhibition | P9WQA3 | 360,000 compounds, 2.3% hits | inhibition, % at 1 µM | purified M. tuberculosis FBA, fluorescence read-out | AID 588726
GDH-TPI counter-1: GDH-TPI coupled enzyme inhibition counter-screen | GDH-TPI coupled enzyme counterscreen, NADH absorbance | inhibition, % at 4.8 µM | 360,000 compounds, 1.2% hits | AID 588335; in the data active = inhibition above about 30%
RecA intein inh: inhibitors of M. tuberculosis RecA intein splicing | cell-free RecA intein splicing, fluorescence | inhibition, % (concentration not given with the values) | 290,000 compounds, 0.75% hits | AID 2221; in the data active = inhibition above about 30%
PrPC TRFRET: cell surface PrPC inhibition, primary TR-FRET screen; TR-FRET read-out; inhibition, % at 13.8 µM; 370,000 compounds, 0.43% hits; AID 720596; in the data active = inhibition above about 24%
GFP chromophore: counter-screen: blocks GFP chromophore formation; shares compounds with RecA intein inh; cell-free GFP chromophore formation, fluorescence; EC50, µM; 2,100 compounds, 83% hits; AID 434968; call rule not given here
Mtb FBA inh conf: confirmation of M. tuberculosis fructose-bisphosphate aldolase inhibitors; purified M. tuberculosis FBA, fluorescence read-out; shares compounds with Mtb FBA inh; inhibition, % at 1 µM; AID 651616; 5,600 compounds, 78% hits
GDH-TPI counter-2: GDH-TPI inhibition counter-screen for FBA inhibitors; shares compounds with Mtb FBA inh; GDH-TPI coupled enzyme counterscreen, fluorescence; inhibition, % at 1 µM; 5,600 compounds, 81% hits; AID 652141; in the data active = inhibition above about 10%
GDH-TPI dose: inhibits GDH-TPI coupling enzymes in dose response. GDH-TPI coupled enzyme assay, fluorescence, artifact counterscreen. shares compounds with Mtb FBA inh. IC50, µM. 170 compounds, 79% hits; call rule not given here
PrPC TRFRET cf: cell surface PrPC inhibition, TR-FRET confirmation; cell surface PrPC level; 1,500 compounds, 65% hits; AID 743200; inhibition, % at 13.8 µM; shares compounds with PrPC TRFRET; in the data active = inhibition above about 25%
LD9 tox: LD9 cell cytotoxicity, PrPc inhibitor counter-screen. 1,500 compounds, 29% hits. shares compounds with PrPC TRFRET. LD9 cells cytotoxicity, luminescence viability. inhibition, % at 13.8 µM; in the data active = inhibition above about 9.5%
Hits are given with their value; . = inactive; / = not tested or not shown; + = active, no number. Compounds with a hit are over-represented: about 4.2% of the library has one in this group of screens. Cut-off read from the data, not from the text of the source, unless noted: active = inhibition above about 27%; inactive = the rest.

SMILES | BJeLR viability | Mtb FBA inh | GDH-TPI counter-1 | RecA intein inh | PrPC TRFRET | GFP chromophore | others
COCCCN1C(=O)[C@H](CC(=O)NCCC(C)C)[C@]2(C(=O)OC)CCCCC=C12 | / | / | / | / | . | /
CC(=O)Nc1ccc(NC(=O)c2nc(S(=O)(=O)Cc3ccccc3)ncc2Cl)cc1 | . | . | . | 39.9 | 65.1 | 26.1 | PrPC TRFRET cf=.;LD9 tox=78.2
CCC1CCCCN1S(=O)(=O)c1ccc(NC(=O)c2nc(S(C)(=O)=O)ncc2Cl)cc1 (stereo not given) | . | . | . | 96.6 | 79.0 | 1.26 | PrPC TRFRET cf=83.3;LD9 tox=96.9
O=C(N/N=C/c1ccc([N+](=O)[O-])cc1)c1ccccc1OCc1ccccc1 | . | . | . | . | . | /
Cc1cc(C)cc(NC(=O)COc2ccc3c(C)c(Cc4ccccc4)c(=O)oc3c2)c1 | . | / | / | . | / | /
O=C(NCCc1ccc2c(c1)OCO2)c1cc(-c2ccccc2)c(N2CCOCC2)s1 | / | / | / | / | . | /
Cc1[nH]c2ccccc2c1/C=N/Nc1nc2ccccc2[nH]1 | . | . | . | 33.9 | 29.9 | . | PrPC TRFRET cf=.;LD9 tox=11.8
c1ccc(-c2nnc(-c3ccccn3)nc2NC2CCCCC2)cc1 | 66.0 | . | . | 37.9 | 37.9 | 22.6 | PrPC TRFRET cf=32.6;LD9 tox=44.9
CN(C)C=NC(=O)c1ccc(N2CCN(c3ncc(C(F)(F)F)cc3Cl)CC2)cc1 | . | . | . | . | . | /
C#CCOCCOCCOCCNc1nc(N2CCN(C(=O)[C@H](CCCCN)n3cc([C@@H](N)C(C)CC)nn3)CC2)nc(N2CCN(C(=O)[C@H](CCCCN)n3cc([C@@H](N)C(C)CC)nn3)CC2)n1 (stereo not given in full) | / | / | / | / | . | /
c1ccc(-c2nc3ccccn3c2-c2ccccc2)cc1 | . | 29 | . | . | . | / | Mtb FBA inh conf=.;GDH-TPI counter-2=.
O=[N+]([O-])c1c(Nc2ccc(O)cc2)cc(Cl)c2nonc12 | 52.1 | . | . | 95.3 | 79.5 | 1.01 | PrPC TRFRET cf=94.5;LD9 tox=99.2
Cc1nc2ccc(NC(=O)c3cccnc3)cc2s1 | . | . | . | / | . | /
CCOC(=O)c1c(NC(=O)c2ccco2)n(C2CCCCC2)c2nc3ccccc3nc12 | . | 62.7 | . | 54.8 | . | 21.2 | Mtb FBA inh conf=.;GDH-TPI counter-2=.;GDH-TPI dose=2.91
COc1ccc(-c2cn3cccnc3n2)cc1NC(=O)c1cc(OC)c(OC)c(OC)c1 | . | 32 | . | . | . | / | Mtb FBA inh conf=+;GDH-TPI counter-2=+
Cc1ccc(-c2cc(C)nc3nc(N)nn23)cc1 | . | 83 | . | / | . | / | Mtb FBA inh conf=61;GDH-TPI counter-2=51
O=C1c2cc(CO)cc(O)c2C(=O)c2c(O[C@@H]3OC(CO)[C@@H](O)[C@@H](O)[C@@H]3O)cccc21 (stereo not given in full) | . | . | . | . | . | /
O=C1C=C(Nc2ccccc2C(=O)O)c2ccccc2C1=O | . | 37.9 | . | 96.7 | . | 2.47 | Mtb FBA inh conf=+;GDH-TPI counter-2=157.1
CCCCNC(=S)N(CCCN(C)C)Cc1cc2cc3c(cc2[nH]c1=O)OCO3 | . | . | . | . | . | /
O=C1C(Cl)=C(Nc2ccc3cn[nH]c3c2)C(=O)c2ccccc21 | 87.2 | . | . | 89.5 | 70.9 | 1.52 | PrPC TRFRET cf=.;LD9 tox=98.3
COc1cc(C)ccc1OCCCOc1ccccc1Cl | . | . | . | . | . | /
CS(=O)(=O)c1ncc(Cl)c(C(=O)Nc2ccc3ccccc3c2)n1 | . | . | . | 30.9 | 84.0 | 12.4 | PrPC TRFRET cf=77.4;LD9 tox=87.1
C[C@@H]1C=CCCO[C@]12C(=O)N(Cc1ccccc1C(F)(F)F)c1ccccc12 | / | / | / | / | . | /
CCc1ccc(S(=O)(=O)/N=C2\C=C(Nc3ccc(C(=O)O)cc3)C(=O)c3ccccc32)cc1 | . | . | . | 91 | . | 0.24
N=C(N)n1c(N)nc2ccccc2c1=O | . | 59 | . | . | . | / | Mtb FBA inh conf=.;GDH-TPI counter-2=11
SMILES | BJeLR viability | Mtb FBA inh | GDH-TPI counter-1 | RecA intein inh | PrPC TRFRET | GFP chromophore | others
O=C(CSc1nnc(Cc2ccccc2)o1)Nc1cccc(F)c1 | . | . | . | 43 | . | .
CCCCCCCCCCCCCCCC[N+](C)(C)CC | . | . | . | 43.6 | 26.2 | 17.1 | PrPC TRFRET cf=35.9;LD9 tox=13.8
CN1/C(=C\C=N\O)C(C)(C)c2ccccc21 | . | . | . | . | . | /
CC(C)(C)C(=O)/C(C#N)=C/c1cccs1 | . | . | . | . | . | /
Cc1ccccc1Cn1cc(CN2[C@@H](C)COc3cc(Br)ccc3S2(=O)=O)nn1 | / | / | / | / | . | /
CCS(=O)(=O)c1ncc(Cl)c(C(=O)Nc2ccc(C)cc2)n1 | . | . | . | 64.5 | 41.9 | 22.7 | PrPC TRFRET cf=44.3;LD9 tox=84.8
COc1cccc(OC(=O)CSc2nnc(-c3ccccc3Br)o2)c1 | . | . | . | 74.1 | 32.4 | 26.2 | PrPC TRFRET cf=38.2;LD9 tox=.
COc1cccc(N2CCN(CC(=O)NCc3cccc(OC)c3OC)CC2)c1 | / | / | / | / | . | /
CC(C)(C)c1[nH]nc2c1C(Cc1ccccc1)C(C#N)=C(N)O2 (stereo not given) | . | . | . | 54 | . | 20
Cc1ccc(NC(=O)CN(C)C(=O)c2cc(-c3ccco3)nc3ccccc23)cc1 | . | . | . | . | . | /
COCc1cc(N2CCN(C(=O)OC(C)(C)C)C[C@H]2C)ccc1N1CC[C@@H](O)C1 | / | / | / | / | . | /
CC(C)(C)OC(=O)N1CC=C2C(C#N)=C(N)C(C#N)(C#N)C(c3cccs3)C2C1 (stereo not given) | . | . | . | 52.9 | . | 10.1
C=CCn1c(NC(=O)c2ccc(Br)o2)c(S(=O)(=O)c2ccccc2)c2nc3ccccc3nc21 | . | 49.6 | . | 46.4 | . | 30.6 | Mtb FBA inh conf=51.9;GDH-TPI counter-2=47.1
CN(C(=O)COc1cc(=O)n(C)c2ccccc12)c1ccc(Cl)cc1 | . | . | . | . | . | /
Cc1cc(C)cc(CC(Cc2nc3ccccc3[nH]2)c2nc3ccccc3[nH]2)c1 (stereo not given) | . | . | . | 35.7 | 27.5 | . | PrPC TRFRET cf=30.4;LD9 tox=.
C[C@H]1[C@H](c2ccccc2)Oc2cccc(NCCc3ccccc3)c2S(=O)(=O)N1Cc1ccc(F)cc1 | / | / | / | / | . | /
O=[N+]([O-])c1ccc(-c2ccc(/C=N/c3c(-c4ccco4)nc4ccccn34)o2)c(Cl)c1 | . | / | / | . | / | /
Cc1ccc(-c2cc(NC(=O)CCl)n(-c3ccccc3)n2)cc1 | . | . | . | 73 | . | 33
CC(C)C[C@H]1COc2cccc(F)c2S(=O)(=O)N1Cc1cn(Cc2ccc(Cl)cc2)nn1 | / | / | / | / | . | /
COc1ccccc1N1CCN(C(=O)c2cc3c(s2)-c2ccccc2OC3)CC1 | . | . | . | . | . | /
O=C(N/N=C/c1ccc([N+](=O)[O-])o1)C(=O)Nc1ccc(C(=O)O)cc1 | . | . | . | . | . | /

High-throughput results (PubChem BioAssay)
